Assay results taken from PubChem BioAssay (NCI).
About 83,000 compounds went through this panel and 20% of them were active in at least one assay; those are over-represented in the sample as a whole.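 Negative percent growth values reflect cell death: -40 means 40% of the cells present at the start died, and -100 means all died.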 The source made the active and inactive calls. Rule for the calls: active = growth percent below 10; inactive = the rest.

Assays:
Test in all cases: NCI-60 one-dose screen, 48 h (100 = growth as untreated, 0 = no growth, -100 = all killed)
SR leukemia = settings: 10 µM
RPMI-8226 leukemia = settings: 10 µM
OVCAR-8 ovarian = settings: 10 µM
OVCAR-5 ovarian = settings: 10 µM
OVCAR-4 ovarian = settings: 10 µM
SK-OV-3 ovarian = settings: 10 µM
OVCAR-3 ovarian = settings: 10 µM
NCI/ADR-RES ovarian = settings: 10 µM
T-47D breast = settings: 10 µM
BT-549 breast = settings: 10 µM
MDA-MB-435 melanoma = settings: 10 µM
SW-620 colon = settings: 10 µM
MCF7 breast = settings: 10 µM unless noted
HCT-116 colon = settings: 10 µM
HCC-2998 colon = settings: 10 µM
KM12 colon = settings: 10 µM
HS 578T breast = settings: 10 µM
IGROV1 ovarian = settings: 10 µM

Measured: growth

CC(C)=C(NC(=O)c1ccccc1)C(=O)O
inactive: SR leukemia 95.4% | RPMI-8226 leukemia 87.4% | OVCAR-8 ovarian 104% | OVCAR-5 ovarian 101% | OVCAR-4 ovarian 118% | SK-OV-3 ovarian 112% | OVCAR-3 ovarian 107% | NCI/ADR-RES ovarian 111% | T-47D breast 116% | BT-549 breast 110% | MDA-MB-435 melanoma 110% | SW-620 colon 102% | MCF7 breast 112% | HCT-116 colon 117% | HCC-2998 colon 101% | KM12 colon 99.6%

O=C1C=CC2=C3c4cc(O)c(O)cc4CC3(O)COC2=C1O (configuration not stated)
inactive: SR leukemia 109% | RPMI-8226 leukemia 90% | OVCAR-8 ovarian 97.2% | OVCAR-5 ovarian 104% | OVCAR-4 ovarian 110% | SK-OV-3 ovarian 113% | OVCAR-3 ovarian 123% | HS 578T breast 115% | NCI/ADR-RES ovarian 101% | T-47D breast 113% | MDA-MB-435 melanoma 111% | SW-620 colon 101% | MCF7 breast 98.1% | HCT-116 colon 99% | KM12 colon 114%
active: HCC-2998 colon -35.6%

CC(C)=NNC(N)=S
inactive: SR leukemia 86.7% | RPMI-8226 leukemia 67.8% | OVCAR-8 ovarian 72.4% | OVCAR-5 ovarian 89% | OVCAR-4 ovarian 59.4% | SK-OV-3 ovarian 115% | OVCAR-3 ovarian 37.2% | HS 578T breast 84.3% | NCI/ADR-RES ovarian 47.3% | T-47D breast 44.1% | BT-549 breast 88.3% | MDA-MB-435 melanoma 80.2% | SW-620 colon 68.7% | HCT-116 colon 21.4% | HCC-2998 colon 105% | KM12 colon 94.9%
active: MCF7 breast 7%

CCC(C)(C)C1CCC(O)CC1 (configuration not stated)
inactive: SR leukemia 102% | RPMI-8226 leukemia 101% | OVCAR-8 ovarian 102% | OVCAR-5 ovarian 92.5% | OVCAR-4 ovarian 107% | SK-OV-3 ovarian 103% | OVCAR-3 ovarian 104% | HS 578T breast 101% | NCI/ADR-RES ovarian 96.7% | T-47D breast 97.5% | BT-549 breast 96.6% | MDA-MB-435 melanoma 112% | SW-620 colon 101% | MCF7 breast 104% | HCT-116 colon 98.9% | KM12 colon 96%

Nc1ccc(N=Nc2ccc(O)cc2)c(N)n1
inactive: SR leukemia 80% | RPMI-8226 leukemia 38.1% | OVCAR-8 ovarian 75% | OVCAR-5 ovarian 104% | OVCAR-4 ovarian 59.2% | SK-OV-3 ovarian 97.3% | IGROV1 ovarian 89.4% | NCI/ADR-RES ovarian 64.5% | T-47D breast 82.8% | BT-549 breast 57.2% | MDA-MB-435 melanoma 69.3% | SW-620 colon 104% | MCF7 breast 93.4% | HCT-116 colon 86.3% | HCC-2998 colon 81.5% | KM12 colon 43.2%

N/N=C(/Cc1ccccc1)NNC(N)=S
inactive: SR leukemia 99.2% | RPMI-8226 leukemia 100% | OVCAR-8 ovarian 108% | OVCAR-5 ovarian 111% | OVCAR-4 ovarian 101% | SK-OV-3 ovarian 106% | OVCAR-3 ovarian 111% | HS 578T breast 106% | T-47D breast 91.6% | BT-549 breast 75.7% | MDA-MB-435 melanoma 92.3% | SW-620 colon 111% | MCF7 breast 89.2% | HCT-116 colon 86.3% | HCC-2998 colon 117% | KM12 colon 101%

Oc1ccccc1O
inactive: SR leukemia 75.5% | RPMI-8226 leukemia 60.1% | OVCAR-8 ovarian 86.3% | OVCAR-5 ovarian 106% | OVCAR-4 ovarian 77.4% | SK-OV-3 ovarian 120% | IGROV1 ovarian 79.1% | HS 578T breast 112% | NCI/ADR-RES ovarian 90.2% | T-47D breast 95.2% | BT-549 breast 96% | MDA-MB-435 melanoma 110% | SW-620 colon 94.7% | MCF7 breast 82.5% | HCT-116 colon 87.6% | KM12 colon 86.5%

COC1=CC(=O)c2nc(Cl)ccc2C1=O
inactive: OVCAR-5 ovarian 11.6% | SK-OV-3 ovarian 89.4% | IGROV1 ovarian 20.4% | HS 578T breast 74.7% | BT-549 breast 106% | HCC-2998 colon 100% | KM12 colon 91.3%
active: SR leukemia 5.55% | RPMI-8226 leukemia 3.41% | OVCAR-8 ovarian 7.95% | OVCAR-4 ovarian -97% | NCI/ADR-RES ovarian 5.5% | T-47D breast -38.7% | MDA-MB-435 melanoma -42.1% | SW-620 colon -59.8% | MCF7 breast -56.8% | HCT-116 colon -32.7%

COc1ccc(C(O)c2ccccc2)cc1 (configuration not stated)
inactive: SR leukemia 102% | RPMI-8226 leukemia 108% | OVCAR-8 ovarian 97.3% | OVCAR-5 ovarian 102% | OVCAR-4 ovarian 92.6% | SK-OV-3 ovarian 99.2% | OVCAR-3 ovarian 107% | HS 578T breast 108% | T-47D breast 87.3% | BT-549 breast 121% | MDA-MB-435 melanoma 102% | SW-620 colon 90.3% | MCF7 breast 97.5% | HCT-116 colon 110% | KM12 colon 93.7%

CNS(=O)(=O)c1ccc(Cl)c(Cl)c1
inactive: SR leukemia 78.1% | RPMI-8226 leukemia 136% | OVCAR-8 ovarian 99.2% | OVCAR-5 ovarian 98.5% | OVCAR-4 ovarian 99.8% | SK-OV-3 ovarian 105% | OVCAR-3 ovarian 123% | HS 578T breast 98.9% | NCI/ADR-RES ovarian 110% | T-47D breast 99.2% | BT-549 breast 112% | MDA-MB-435 melanoma 98.7% | SW-620 colon 104% | MCF7 breast 98% | HCT-116 colon 107% | HCC-2998 colon 118% | KM12 colon 108%

C=CCOC(=O)C(=O)OCC=C
inactive: SR leukemia 82.1% | RPMI-8226 leukemia 103% | OVCAR-8 ovarian 101% | OVCAR-5 ovarian 97.5% | OVCAR-4 ovarian 110% | SK-OV-3 ovarian 105% | OVCAR-3 ovarian 118% | HS 578T breast 130% | NCI/ADR-RES ovarian 117% | T-47D breast 93.9% | BT-549 breast 101% | MDA-MB-435 melanoma 120% | SW-620 colon 103% | MCF7 breast 101% | HCT-116 colon 101% | HCC-2998 colon 107% | KM12 colon 102%

CC(=O)Cc1ccc(-c2ccccc2)cc1
inactive: SR leukemia 102% | RPMI-8226 leukemia 97.5% | OVCAR-8 ovarian 104% | OVCAR-5 ovarian 112% | OVCAR-4 ovarian 109% | SK-OV-3 ovarian 108% | OVCAR-3 ovarian 113% | HS 578T breast 99.4% | NCI/ADR-RES ovarian 103% | T-47D breast 97.6% | BT-549 breast 109% | MDA-MB-435 melanoma 114% | SW-620 colon 108% | MCF7 breast 93.3% | HCT-116 colon 103% | HCC-2998 colon 101% | KM12 colon 101%

CC1(C(N)=O)CCC(C(=O)O)C1(C)C (configuration not stated)
inactive: SR leukemia 111% | RPMI-8226 leukemia 100% | OVCAR-8 ovarian 105% | OVCAR-5 ovarian 98.2% | OVCAR-4 ovarian 102% | SK-OV-3 ovarian 94.4% | OVCAR-3 ovarian 119% | HS 578T breast 105% | NCI/ADR-RES ovarian 110% | T-47D breast 91.3% | BT-549 breast 99.7% | MDA-MB-435 melanoma 97.4% | SW-620 colon 111% | MCF7 breast 88.4% | HCT-116 colon 99.7% | HCC-2998 colon 99.4% | KM12 colon 111%

O=C(CS)Nc1ccc2ccccc2c1
inactive: SR leukemia 94.9% | RPMI-8226 leukemia 44.9% | OVCAR-8 ovarian 114% | OVCAR-5 ovarian 102% | OVCAR-4 ovarian 116% | SK-OV-3 ovarian 108% | IGROV1 ovarian 107% | T-47D breast 90.9% | BT-549 breast 118% | MDA-MB-435 melanoma 116% | SW-620 colon 95.2% | MCF7 breast 85.3% | HCT-116 colon 94.6% | HCC-2998 colon 80.5% | KM12 colon 102%

CCN(CC)C(=O)/C=C(/C)c1ccccc1
inactive: SR leukemia 107% | RPMI-8226 leukemia 109% | OVCAR-8 ovarian 105% | OVCAR-5 ovarian 113% | OVCAR-4 ovarian 92.7% | SK-OV-3 ovarian 107% | OVCAR-3 ovarian 111% | HS 578T breast 101% | NCI/ADR-RES ovarian 102% | T-47D breast 102% | BT-549 breast 94.5% | MDA-MB-435 melanoma 108% | SW-620 colon 102% | MCF7 breast 102% | HCT-116 colon 106% | HCC-2998 colon 88.6% | KM12 colon 111%

Cc1ccc(C(O)C2CC2)cc1 (configuration not stated)
inactive: SR leukemia 91.7% | RPMI-8226 leukemia 99.3% | OVCAR-8 ovarian 94.1% | OVCAR-5 ovarian 94% | OVCAR-4 ovarian 105% | SK-OV-3 ovarian 106% | OVCAR-3 ovarian 106% | HS 578T breast 104% | NCI/ADR-RES ovarian 107% | T-47D breast 97.4% | BT-549 breast 107% | MDA-MB-435 melanoma 103% | SW-620 colon 100% | MCF7 breast 104% | HCT-116 colon 107% | HCC-2998 colon 113% | KM12 colon 107%

O=C(O)c1cccc([N+](=O)[O-])c1
inactive: SR leukemia 97.4% | RPMI-8226 leukemia 120% | OVCAR-8 ovarian 103% | OVCAR-5 ovarian 120% | OVCAR-4 ovarian 105% | SK-OV-3 ovarian 113% | OVCAR-3 ovarian 109% | HS 578T breast 110% | NCI/ADR-RES ovarian 107% | T-47D breast 109% | BT-549 breast 108% | MDA-MB-435 melanoma 111% | SW-620 colon 111% | MCF7 breast 99.2% | HCT-116 colon 102% | HCC-2998 colon 102% | KM12 colon 105%

O=C(CN1CCNCC1)N1CCOCC1
inactive: SR leukemia 82.6% | RPMI-8226 leukemia 99.3% | OVCAR-8 ovarian 91.9% | OVCAR-5 ovarian 109% | OVCAR-4 ovarian 110% | SK-OV-3 ovarian 110% | OVCAR-3 ovarian 122% | HS 578T breast 102% | T-47D breast 102% | BT-549 breast 113% | MDA-MB-435 melanoma 109% | SW-620 colon 108% | MCF7 breast 97.8% | HCT-116 colon 103% | HCC-2998 colon 108%

COCCOC(=O)c1ccc(C(C)C)cc1
inactive: SR leukemia 95.7% | RPMI-8226 leukemia 108% | OVCAR-8 ovarian 103% | OVCAR-5 ovarian 104% | OVCAR-4 ovarian 104% | SK-OV-3 ovarian 82.1% | OVCAR-3 ovarian 99.5% | HS 578T breast 117% | NCI/ADR-RES ovarian 96% | T-47D breast 85% | BT-549 breast 98.5% | MDA-MB-435 melanoma 102% | SW-620 colon 104% | MCF7 breast 95.6% | HCT-116 colon 100% | HCC-2998 colon 103% | KM12 colon 101%

O=c1cc2oc3cc(O)c(O)cc3c(-c3ccccc3O)c-2cc1O
inactive: SR leukemia 82.7% | RPMI-8226 leukemia 12.1% | OVCAR-8 ovarian 75.1% | OVCAR-5 ovarian 94.8% | OVCAR-4 ovarian 70.1% | SK-OV-3 ovarian 57.4% | IGROV1 ovarian 63.9% | NCI/ADR-RES ovarian 78.4% | T-47D breast 70.8% | BT-549 breast 77.7% | MDA-MB-435 melanoma 68.9% | SW-620 colon 89.3% | MCF7 breast 75.8% | HCT-116 colon 59.2% | HCC-2998 colon 94.7% | KM12 colon 92.7%
